According to PubChem BioAssay (NCI):
This is part of a sample that, as a whole, favours compounds with a hit. Of some 83,000 tested, about 20% had one in any assay.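 Each cell line was grown in a 96-well plate and treated with one concentration of compound for 48 hours. Values below 10 were considered active.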 Active and inactive are the calls of the source.

Each compound was assayed on HL-60(TB) leukemia (assay: NCI-60 one-dose screen, 48 h (100 = growth as untreated, 0 = no growth, -100 = all killed)). Settings: 10 µM unless noted.
With `CCOC(=O)C1=C(c2ccccc2)N=C2N(c3ccccc3)N=C(C(C)=O)N2C1c1ccc(F)cc1` (configuration not stated) the growth was 89.8% (inactive).
`CC(/C=N/N1C(=O)c2ccccc2C1=O)c1ccccc1` (configuration not stated) was tested, and the growth was 108% (inactive).
`CCOC(=O)c1c2c(cn1Cc1ccccc1)-c1oncc1CC2` was tested, and the growth was 98.6% (inactive).
With `OCC1OC2C(NC(=S)N2c2ccccc2)C(O)C1O` (configuration not stated) the growth was 90.8% (inactive).
In the case of `O=C(N/N=C/c1ccc(O)cc1O)c1ccc(Nc2ccnc(C(F)(F)F)c2)cc1`, the growth was 44.1% (inactive).
In the case of `Cc1cccc(/C=N/Nc2cc(C)c3cccc(C)c3n2)n1`, the growth was 83.1% (inactive).
In the case of `FC(F)(F)c1cccc(-c2nnn(Cc3cc(-c4cccc(Cl)c4)no3)n2)c1`, the growth was 108% (inactive).
`CC(=O)NC1(C(=O)O)CCCC1` was tested, and the growth was 101% (inactive).
For `O=C(Nc1ccc(F)cc1)c1cc2ccccc2cc1O`, the growth was 71.2% (inactive).
`Cc1ccc2c(c1)Nc1ccc(C)cc1C2(C)C` was tested, and the growth was 81% (inactive).
`CSc1nc(C)c([N+](=O)[O-])c(N)n1` was tested, and the growth was 90.2% (inactive).
`CC(C)(CC(=O)O)CC(=O)O` was tested, and the growth was 103% (inactive).
In the case of `Brc1ccc2[nH]cc(-c3nc(-c4c[nH]c5ncccc45)cs3)c2c1`, the growth was 32.7% (inactive).
`O=C(CBr)CN1C(=O)c2ccccc2C1=O` was tested, and the growth was 103% (inactive).
For `CO[C@H](C(=O)N[C@@H](CCCCNC(=O)OCc1ccccc1)C(=O)OC(C)(C)C)[C@@H]1Cc2cc3cc(OC4CC(OC5CC(O)C(O)C(C)O5)C(O)C(C)O4)c(C)c(O)c3c(O)c2C(=O)[C@H]1OC1CC(OC2CC(OC3CC(C)(O)C(O)C(C)O3)C(O)C(C)O2)C(O)C(C)O1` (some centres not stated), the growth was -0.249% (active).
`O=C(Nc1ccc(-n2ccc3c(NC(=O)c4ccccc4)nccc32)cc1)c1ccc(Cl)c(C(F)(F)F)c1` was tested, and the growth was 25.7% (inactive).
For `O=C(O)/C=C/C(=O)Nc1cccc(Cn2nnc3cc(Cl)c(Cl)cc32)c1`, the growth was 112% (inactive).
`N#CC1=C(N)Oc2ccc3ccccc3c2C1c1ccccc1Cl` (configuration not stated) was tested, and the growth was 0.765% (active).
`CCOc1ccc2nc(C)cc(Nc3ccc(Br)cc3)c2c1` was tested, and the growth was 107% (inactive).
In the case of `CN(C)CCS(=O)(=O)Nc1cc(-c2ccc3ncc(C#N)c(Nc4ccc(F)c(Cl)c4)c3c2)cnc1Cl`, the growth was -28.4% (active).
In the case of `CSc1nc2c(c(=O)[nH]1)N=C1c3ccccc3C(=O)C1C(c1ccc(F)cc1)N2` (configuration not stated), the growth was 91.4% (inactive).
`ClC1=C(Cl)C(Cl)=C(Cl)C1=C/C=C/c1ccccc1` was tested, and the growth was -45.5% (active).
For `CC(C)CCSc1nc(Nc2ccccc2)c(C#N)c(-c2ccccc2)n1`, the growth was 76.5% (inactive).
In the case of `COc1ccc(-c2nnc3c4[nH]cnc4ncn23)c(OC)c1`, the growth was 12.8% (inactive).
For `COC(=O)C1(C(=O)OC)C2C(=O)C3C(C21)C3(C(=O)OC(C)(C)C)C(=O)OC(C)(C)C` (configuration not stated), the growth was 96.6% (inactive).
With `O=C(N/N=C/c1ccccc1O)c1ccccc1` the growth was 11.4% (inactive).
`O=C1c2cccc3c(-c4ccc5c(c4)ncn5C4CCCCC4)ccc(c23)C(=O)N1c1nc2ccccc2s1` was tested, and the growth was 76% (inactive).
